# PubChem BioAssay AID504333 (National Center for Advancing Translational Sciences (NCATS), 2011)
# In all, about 360,000 compounds went through this assay and about 16,000 (4.4%) were called active. A call without a number means that no potency is given here. Inconclusive results (about 9%) are left out. Calls follow the shape of the dose curve; as a rule, active = well fitted inhibition curve with a large enough effect; inconclusive = small, poorly fitted or top-dose-only effect; inactive = no such curve, though single readings can be large or run the other way. Many of the other results were omitted from the sample, so actives are more common in it than they were.
# Biological target: Bromodomain adjacent to zinc finger domain protein 2B (Homo sapiens) (UniProt Q9UIF8)
# Assay: qHTS Assay for Inhibitors of BAZ2B; also: nearly all actives have a fitted effect of over 60% in size
# Details: AlphaScreen BAZ2B-H3K14Ac peptide displacement; series mostly up to 114 µM
# How it was run: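 BAZ2B (50 nM) with biotin-H3(5-23)K14Ac peptide (50 nM) in PBS pH 7.4, 0.01% Tween-20, preformed 30 min, then compound 30 min at room temperature; top concentration 110uM. AlphaScreen streptavidin donor/nickel chelate acceptor beads (10 ug/mL final), 20 min dark, signal read.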
# Potency is read from the fitted curve at half-maximal effect.
# Sequence of Bromodomain adjacent to zinc finger domain protein 2B (Homo sapiens) (Q9UIF8 whole entry, looked up, the tested form may be a part): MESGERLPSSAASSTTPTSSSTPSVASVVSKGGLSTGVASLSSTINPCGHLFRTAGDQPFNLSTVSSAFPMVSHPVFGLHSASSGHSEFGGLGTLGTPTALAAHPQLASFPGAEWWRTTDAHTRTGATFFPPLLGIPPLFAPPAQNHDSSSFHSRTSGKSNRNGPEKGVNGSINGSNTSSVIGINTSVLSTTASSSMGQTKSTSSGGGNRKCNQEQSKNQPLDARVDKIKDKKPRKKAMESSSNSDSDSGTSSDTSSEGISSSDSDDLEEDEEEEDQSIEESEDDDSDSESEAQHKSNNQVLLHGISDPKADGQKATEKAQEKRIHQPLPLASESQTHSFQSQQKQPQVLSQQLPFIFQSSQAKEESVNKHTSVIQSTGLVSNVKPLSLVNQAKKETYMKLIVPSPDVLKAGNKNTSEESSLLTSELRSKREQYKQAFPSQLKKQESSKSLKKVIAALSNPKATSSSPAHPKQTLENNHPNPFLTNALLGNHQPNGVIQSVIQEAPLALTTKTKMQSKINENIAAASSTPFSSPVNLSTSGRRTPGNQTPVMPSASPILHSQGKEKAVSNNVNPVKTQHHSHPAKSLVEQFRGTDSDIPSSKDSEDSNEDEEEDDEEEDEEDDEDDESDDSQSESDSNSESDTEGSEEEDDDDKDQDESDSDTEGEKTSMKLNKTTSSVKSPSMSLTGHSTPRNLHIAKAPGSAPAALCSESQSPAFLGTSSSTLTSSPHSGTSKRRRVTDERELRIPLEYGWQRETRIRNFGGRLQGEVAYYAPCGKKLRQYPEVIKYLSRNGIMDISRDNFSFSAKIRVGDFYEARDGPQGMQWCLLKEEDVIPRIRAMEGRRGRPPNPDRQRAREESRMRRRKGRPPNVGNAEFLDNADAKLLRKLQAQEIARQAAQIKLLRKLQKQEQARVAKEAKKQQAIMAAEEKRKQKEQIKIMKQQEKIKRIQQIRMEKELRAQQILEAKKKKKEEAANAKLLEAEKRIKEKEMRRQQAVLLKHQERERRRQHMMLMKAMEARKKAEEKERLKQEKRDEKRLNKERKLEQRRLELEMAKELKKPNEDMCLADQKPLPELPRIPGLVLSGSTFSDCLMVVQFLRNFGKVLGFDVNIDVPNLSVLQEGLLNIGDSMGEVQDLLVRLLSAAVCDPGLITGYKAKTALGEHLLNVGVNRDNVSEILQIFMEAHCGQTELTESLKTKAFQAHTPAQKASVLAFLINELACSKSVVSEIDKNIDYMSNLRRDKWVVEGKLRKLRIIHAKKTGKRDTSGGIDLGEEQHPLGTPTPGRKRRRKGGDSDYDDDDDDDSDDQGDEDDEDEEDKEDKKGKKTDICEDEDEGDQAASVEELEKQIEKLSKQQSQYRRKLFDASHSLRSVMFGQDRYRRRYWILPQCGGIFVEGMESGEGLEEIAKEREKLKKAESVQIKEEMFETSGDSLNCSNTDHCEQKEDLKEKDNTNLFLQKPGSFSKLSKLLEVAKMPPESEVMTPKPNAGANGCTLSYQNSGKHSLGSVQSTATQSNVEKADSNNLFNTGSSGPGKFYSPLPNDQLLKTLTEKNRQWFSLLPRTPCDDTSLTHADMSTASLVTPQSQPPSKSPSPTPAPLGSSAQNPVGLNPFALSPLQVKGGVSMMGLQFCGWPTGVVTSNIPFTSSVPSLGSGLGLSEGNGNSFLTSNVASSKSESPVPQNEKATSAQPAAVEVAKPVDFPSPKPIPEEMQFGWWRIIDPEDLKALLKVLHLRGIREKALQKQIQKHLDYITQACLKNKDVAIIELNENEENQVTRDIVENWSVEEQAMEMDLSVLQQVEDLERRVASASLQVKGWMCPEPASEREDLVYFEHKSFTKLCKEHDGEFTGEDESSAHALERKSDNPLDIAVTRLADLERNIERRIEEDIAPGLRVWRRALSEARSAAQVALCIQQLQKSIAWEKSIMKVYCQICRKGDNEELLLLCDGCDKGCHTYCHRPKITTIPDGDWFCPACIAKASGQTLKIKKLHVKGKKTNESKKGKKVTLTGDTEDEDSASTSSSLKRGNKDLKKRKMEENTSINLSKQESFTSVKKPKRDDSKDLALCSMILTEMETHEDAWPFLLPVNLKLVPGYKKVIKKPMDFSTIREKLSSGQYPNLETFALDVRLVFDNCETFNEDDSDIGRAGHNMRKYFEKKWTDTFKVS
row,Structure (SMILES),Potency
1,COc1ccccc1-n1c(-c2ccc(C)cc2)cn2c3c(=O)n(C)c(=O)n(C)c3nc12,inactive
2,CC(=O)Nc1ccc2nc(SCCOc3cc(C)cc(C)c3)sc2c1,inactive
3,Cc1ccc(S(=O)(=O)NCC(=O)N2CCN(c3ccccn3)CC2)cc1,inactive
4,Cc1cccc(Cn2c(CN3CCC(C(=O)NCc4ccccc4Cl)CC3)cc3ccccc32)c1,inactive
5,COc1ccc(N2C(=O)C(Cc3ccccc3)NC2=S)cc1 (stereo unspecified),inactive
6,Cn1ccc2cc(S(=O)(=O)N3CCCC(C(=O)NCc4ccccc4F)C3)ccc21 (stereo unspecified),inactive
7,COc1cccc(NC(=O)CN2CCN(c3nc(-c4cccc(OC)c4)cs3)CC2)c1,inactive
8,COc1ccc(CC(=O)Nc2nc3n(n2)C(c2ccccc2)CC(=O)N3)cc1OC (stereo unspecified),inactive
9,COc1ccc(-n2c(=O)c3c(c4cc(OC)ccc4n3C)n(Cc3cccc(C)c3)c2=O)cc1,inactive
10,CN(C)S(=O)(=O)c1ccc(Oc2ccc(S(=O)(=O)N(C)C)cc2)cc1,inactive
11,COc1ccc(-c2cn3nc(N4CCC(C(=O)Nc5cccc(C)c5C)CC4)sc3n2)cc1,inactive
12,Cc1ccc(NC(=O)CN2C(=O)CC(C)Sc3ccccc32)c(C)c1 (stereo unspecified),inactive
13,CCOc1ccccc1C(=O)NCc1ccc2c(c1)CCN2C(=O)c1ccc(F)cc1,inactive
14,C=CCn1c2ccccc2c2nnc(SC(CC)C(=O)Nc3nc(C)c(C(=O)OCC)s3)nc21 (stereo unspecified),inactive
15,N#Cc1nc(-c2cccc3ccccc23)oc1N,inactive
16,CCOc1ccc(-c2cc3nc(C4CCN(C(=O)OC(C)(C)C)CC4)c(C(=O)Nc4cccc(CC)c4)cn3n2)cc1,inactive
17,Cc1ccccc1NC(=O)Cn1c(=O)n(CCCCC(=O)NCc2ccccc2Cl)c(=O)c2ccccc21,inactive
18,CCOc1ccccc1/C=c1\sc2nc(-c3ccco3)nn2c1=O,50.1 µM (active)
19,COC(=O)c1ccccc1NC(=O)c1ccc2c(=O)n3c(nc2c1)CCCCC3,inactive
20,Cc1oc2c(C)c3oc(=O)c(CC(=O)N[C@@H](CC(C)C)C(=O)N[C@@H](Cc4ccccc4)C(=O)O)c(C)c3cc2c1C,35.5 µM (active)
21,CCN1/C(=C\c2ccc3ccccc3[n+]2CC)Sc2cc(C)ccc21,50.1 µM (active)
22,COc1ccccc1NC(=O)CN(c1ccccc1OC)S(=O)(=O)c1ccccc1,inactive

row,Structure (SMILES),Potency
1,O=C(Nc1cc(C(F)(F)F)ccc1Cl)c1ccc2c(c1)CCN2S(=O)(=O)c1ccccc1,inactive
2,O=C1CCCC(O)=C1N=Nc1ccc2ncsc2c1,50.1 µM (active)
3,COc1ccc(Nc2ncc(F)c(N3CCOCC3)n2)cc1,inactive
4,Cc1cc(C)cc(N)c1,inactive
5,O=C(CN1CCN(S(=O)(=O)/C=C/c2ccccc2)CC1)NC(=O)NCc1ccco1,50.1 µM (active)
6,COc1ccc(OC)c(CNC(=O)CN2C(=O)CCn3nc(-c4cn(C)c5ccccc45)cc32)c1,inactive
7,COC(=O)CC1Oc2ccccc2-n2cc(-c3ccccc3)nc21 (stereo unspecified),inactive
8,COc1ccccc1CNC(=O)C(Cc1ccccc1)NS(=O)(=O)c1ccc2c(c1)oc(=O)n2C (stereo unspecified),inactive
9,CCCn1c2ccccc2c2cnn(CC(=O)N3CCCC(C(=O)OCC)C3)c(=O)c21 (stereo unspecified),inactive
10,COc1cc([N+](=O)[O-])ccc1NC(=S)N1CCN(c2ccccn2)CC1,inactive
11,CCC(=O)Nc1cccc(-c2nc3cc(C)ccc3o2)c1,inactive
12,Cc1ccc(OCC(=O)NCCCNC(=O)c2cccnc2)cc1C,inactive
13,COc1cc(CN2CC(C)CC(C)C2)cc([N+](=O)[O-])c1O (stereo unspecified),inactive
14,CCOC(=O)C1CCCN(CC(=O)Nc2cc(C)c3c(=O)oc4ccccc4c3n2)C1 (stereo unspecified),inactive
15,Cc1ccc(Cc2nc3ccccc3nc2SCC(=O)Nc2cccc(C(F)(F)F)c2)cc1,inactive
16,O=S(=O)(NCC(c1ccco1)N1CCOCC1)c1cc(F)ccc1F (stereo unspecified),inactive
17,Cc1ccc(-c2noc(CSc3nnc(-c4ccc(Cl)cc4)n3C)n2)cc1,inactive
18,CN1/C(=C\C=C2\N=C(c3ccc(F)cc3)OC2=O)C(C)(C)c2ccccc21,50.1 µM (active)
19,Cc1nn(-c2nc(-c3ccccc3)cc(C(F)(F)F)n2)c(C)c1Cl,inactive
20,COc1ccc(CCNC(=O)CCCn2c(=O)c3ccccc3n(Cc3ccc(C)cc3)c2=O)cc1OC,inactive
21,Cc1nc2ccc(S(=O)(=O)N(CC(=O)Nc3ccc(F)cc3)Cc3ccccc3)cc2s1,inactive
22,CN(C)CCCN(C(=O)c1ccc(S(=O)(=O)N2CCCCCC2)cc1)c1nc2ccc(Br)cc2s1,28.2 µM (active)

row,Structure (SMILES),Potency
1,Cc1nc2c(-c3ccccc3)c(C)nn2c(C)c1CCC(=O)NCCc1ccccc1,inactive
2,Cc1n[nH]c(=O)n1-c1ccc(Oc2ccccc2)cc1,inactive
3,CC1Cc2ccccc2N1CC(=O)Nc1ccc(S(N)(=O)=O)cc1 (stereo unspecified),79.4 µM (active)
4,OC(COCc1ccco1)CN1CCN(c2ccccc2)CC1 (stereo unspecified),89.1 µM (active)
5,O=C(Nc1n[nH]c(C(F)(F)F)n1)c1cccs1,inactive
6,O=C(NCc1ccc(Cl)cc1)c1cc2c(nc3sccn32)s1,inactive
7,Cc1cc(OCC(=O)Nc2ncn[nH]2)c(C)c(C)c1Br,inactive
8,C=CCO/N=C/C1=C(O)C(C(=O)OC)C(C)(C)CC1=O (stereo unspecified),39.8 µM (active)
9,S=c1[nH]nc(-c2ccco2)n1/N=C/c1ccc(Br)s1,70.8 µM (active)
10,CCc1ccc(NC(=O)c2nn(-c3ccc(C)cc3)c(=O)n(C)c2=O)cc1,inactive
11,Cc1ccc(C(=O)COC(=O)C(Cc2c[nH]c3ccccc23)NC(=O)c2ccc(Br)cc2)cc1 (stereo unspecified),inactive
12,COc1ccc(OC)c(-c2csc(NC(=O)COC(=O)C3CC3)n2)c1,inactive
13,Cn1nnnc1SCCCNCc1cccc(OCc2ccc(Cl)cc2)c1,inactive
14,CCCC1CCC(=NNC(=S)NCCc2ccccc2)CC1 (stereo unspecified),10 µM (active)
15,CC(C)(C)c1ccc(OC2=CS(=O)(=O)c3ccccc32)cc1,inactive
16,Cc1ccc(S(=O)(=O)N(CC(=O)Nc2ccc(Cl)cc2Cl)c2ccccc2C)cc1,inactive
17,CCC(=O)N1c2ccccc2CC1C(=O)N1CCN(c2ccccc2)CC1 (stereo unspecified),inactive
18,CC1CCCN(c2nc3c(S(=O)(=O)c4ccc(C(C)C)cc4)nnn3c3ccsc23)C1 (stereo unspecified),inactive
19,O=C1/C(=C\c2ccccc2Cl)SC(=S)N1CCC(=O)N1CCCc2ccccc21,inactive
20,Cc1cccc(OCCSc2nc3ccc(NC(=O)COc4ccccc4C)cc3s2)c1,inactive
21,Cc1cc(C)nc(N/N=C/c2c(CO)cnc(C)c2O)n1,79.4 µM (active)
22,CCc1ccc(NC(=O)N2CCN(C(=O)c3nsc4ccccc34)CC2)cc1,inactive

row,Structure (SMILES),Potency
1,Fc1ccc(-c2nn(-c3ccccc3Cl)c3c2cnc2ccccc23)cc1,inactive
2,COCc1ccc(C(=O)N2CCc3c([nH]c4ccccc34)C2c2ccccn2)s1 (stereo unspecified),35.5 µM (active)
3,O=C(NCc1ccc(F)cc1)c1ccc(Cn2c(SCc3ccc(F)cc3)nc3cccnc32)cc1,inactive
4,Cc1nn(C(C)C(=O)NCCC2=CCCCC2)c(=O)c2nn(-c3ccccc3)c(C)c12 (stereo unspecified),inactive
5,COc1cccc(NC(=O)NCCN2CCCCC2)c1,inactive
6,COc1cc(C(=O)NCCc2csc3nc(-c4ccccc4C)nn23)cc(OC)c1OC,inactive
7,O=[N+]([O-])c1c(NCCO)cc(Sc2nc3ccccc3s2)c2nonc12,inactive
8,CCn1c(C)c(C)c2cc(C(=O)NCCc3cc(OC)ccc3OC)ccc21,31.6 µM (active)
9,COc1ccc(-c2nc3sc(CCNC(=O)C(C)(C)C)c(C)n3n2)cc1,inactive
10,Cc1ccccc1NC(=O)c1cc(S(=O)(=O)Nc2cccc(C(=O)O)c2)ccc1Cl,inactive
11,Cc1ccccc1Nc1nnc(SCC(=O)c2cc3ccccc3o2)s1,inactive
12,CCC(=O)N1c2ccccc2CC1C(=O)N1CCN(c2cccc(OC)c2)CC1 (stereo unspecified),inactive
13,COc1ccccc1-c1ccnc2[nH]n(-c3ccccc3)c(=O)c12,inactive
14,CCOC(=O)c1cccc(NS(=O)(=O)c2cc(-c3cnc(C)o3)ccc2OC)c1,inactive
15,COc1c(O)cc2oc(-c3ccc(O)c(O)c3)cc(=O)c2c1O,50.1 µM (active)
16,Nc1ccc(Nc2cc(O)c3ncccc3c2)cc1,7.08 µM (active)
17,CC(C)NC(=S)NN=C1CCCCCCCCCCC1,35.5 µM (active)
18,COC(=O)c1ccccc1NC(=O)c1cnn(-c2ccc(F)cc2)c1-n1cccc1,inactive
19,CCN(c1ccccc1)S(=O)(=O)c1cc(C(=O)NCc2ccccn2)ccc1C,inactive
20,CC(=O)c1ccc(NC(=O)CSc2c(C(C)C)cnc3c2c(=O)n(C)c(=O)n3C)cc1,inactive
21,COc1ccc(CC(=O)Nc2nc(-c3ccc(F)c(F)c3)cs2)cc1OC,inactive
22,COc1ccc(Br)cc1CNC(=O)c1cc(=O)[nH]c2ccc(S(=O)(=O)N3CCCC3)cc12,inactive

row,Structure (SMILES),Potency
1,Cc1cccc(CCNC(=O)c2ccc3c(c2)nc2n3CCC(C)C2)c1 (stereo unspecified),inactive
2,N#Cc1nc(/C=C/c2ccc(F)cc2)oc1NC1CCCCC1,inactive
3,COc1ccccc1N1CCN(CC(=O)NC(=O)NCc2ccco2)CC1,inactive
4,COc1cc(C(=O)N2CCN(c3ccc(Nc4ccc(C)cc4)nn3)CC2)cc(OC)c1OC,inactive
5,Cc1ccc(Cn2c(C)c3cnn(CC(=O)NCc4ccccc4)c(=O)c3c2C)cc1,inactive
6,CCc1nnc(NC(=O)c2cc(S(=O)(=O)N3CCCCC3)ccc2C)s1,inactive
7,COC(=O)c1ccccc1NC(=O)Cn1c(=O)cc(C)c2c(C)nn(-c3cccc(Cl)c3C)c21,inactive
8,CC1=C(C(=O)Nc2ccccc2Cl)C(c2cccs2)n2ncnc2N1 (stereo unspecified),inactive
9,COc1ccc(C(=O)/C=C/c2ccc(-c3ccccc3)cc2)cc1CSCC(=O)O,inactive
10,Cc1cc2c(cc1C)C(c1cccc(OC(C)C)c1)CC(=O)N2 (stereo unspecified),inactive
11,COc1ccc(S(=O)(=O)c2c(Nc3cccc(Cl)c3)sc(C(=O)c3ccccc3)c2N)cc1,inactive
12,O=C(Nc1ccccc1)O/N=C1\CCCCC1c1ccc([N+](=O)[O-])cc1[N+](=O)[O-] (stereo unspecified),inactive
13,N#Cc1nc(COc2ccc(Cl)cc2)oc1N1CCCC1,39.8 µM (active)
14,O=c1c2cccnc2n(Cc2cccc(F)c2)c(=O)n1Cc1ccccc1Cl,inactive
15,COc1cc(NC(=O)c2cc3ccc4cccnc4c3[nH]2)cc(OC)c1OC,inactive
16,COc1cccc(NC(=O)CN(C)C(=O)/C=C/c2cn(-c3ccccc3)nc2-c2cccs2)c1,inactive
17,CC(C)c1ccc(Nc2nnc(SCC(=O)c3nnc(-c4ccccc4)o3)s2)cc1,35.5 µM (active)
18,CCOc1ccc(C2C(C(=O)Nc3ccc(Cl)cc3)=C(C)Nc3nc(C(F)(F)F)nn32)cc1 (stereo unspecified),inactive
